# From PubChem BioAssay (NCATS)
# Records with an inconclusive call do not appear. Calls of active or inactive are those of the source. Calls come from the whole dose curve; as a rule, active = well fitted cell-killing curve with a large enough effect; inconclusive = small, poorly fitted or top-dose-only effect, or effect the other way; inactive = flat fitted curve, though single readings scatter.
# System: CAOV3
# Test: Primary qHTS to identify gynecologic anti-cancer compounds using libraries of approved drugs and bioactive compounds (AID 1345084); note: nearly all actives have a fitted effect of over 55% in size
# Conditions: Gynecologic cancer cell panel viability, ATPlite luminescence, 48 h; series mostly up to 57.5 µM; activity change, negative = cytotoxicity: at the top concentration
# Excerpt: National Center for Advancing Translational Sciences [NCATS] Assay Overview: Chemotherapeutic drug responses vary from cancer to cancer and from patient to patient. These variations could be caused by a number of factors including patient genomic background, tumor mutations, tumor heterogeneity, and aspects of drug treatment. Chemotherapeutic drug resistance is also a common issue and can lead to ineffective treatment and patient death. Here we have profiled the cell killing effects of thousands of compounds to characterize the responses in three gynecological cancers, identify cancer-selective compounds, and understand the diversity of responses to these compounds from pan-cancer suppressors to single cell line selective compounds. In this assay, we screened a 7,914 compound drug library that included approved drug and bioactive compounds in six ovarian, three cervical, and […] placental cancer cell lines using the ATPlite assay for cell viability. […] The cervical cancer cell lines included HeLa, Ca Ski, and C-33 A. The placental cancer cell lines included JEG-3. HEK 293T cells were used as the control cell line to determine the selectivity index. ATPlite is a luminescence based assay reliant on the conversion of a luciferase substrate to light in the presence of ATP. As a cytotoxic compound will suppress growth and decrease the number of cells, the concentration of ATP will decrease, and less light signal will be detected in the well.
# Assay Protocol Summary: 1,000 cells in 4 uL of media were dispensed into white, solid bottom 1536-well plates using a Multidrop Combi (Thermo Scientific). The Assay plates were incubated for 16 hours at 37 C with 5% CO2 in assay plates, followed by the addition of 23 nL of DMSO or drug dissolved in DMSO. Each compound was assayed in five concentrations (0.092, 0.46, 2.3, 11.5, and 57.5 uM), using the automated Wako 1536 Pin Tool workstation and incubated at 37 C with 5% CO2 48 hours. 4 uL of ATPlite, the ATP monitoring reagent, was then added to the each well of the assay plates using the Multidrop Combi reagent dispenser followed by incubation for 15 minutes at room temperature. The resulting luminescence was measured using the ViewLux plate reader.
# % is set by controls: 0 for no effect and ±100 for the full control effect; potency is the fitted concentration of half-maximal effect.
Structure (SMILES),"activity change, negative = cytotoxicity",Potency
COc1ccc(NS(=O)(=O)c2sc3ccc(Cl)cc3c2C)cc1N1CCNCC1,-4.07% (inactive),
CCOC(=O)c1cccc(CNc2ccc(N(C)C(=O)Nc3ccccc3)cc2)c1,-2.81% (inactive),
CN(C)CC(=O)Nc1ccc2[nH]c(=O)c3ccccc3c2c1,4.43% (inactive),
Oc1ccc(Nc2nc(-c3ccc(Cl)cc3)cs2)cc1,-7.18% (inactive),
CC1OC2O[C@H]3[C@@H](OCC(O)[C@H]3O)OC(=O)C34CCC(C)(C)CC3C3=CCC5C6(C)CC(O)C(OC7OC(CO)C(O)C(O)C7O[C@@H]7OC[C@H](OC(=O)CC(C)(O)CC(=O)OC1C(OC1OCC(O)C(O)C1O)C2O)[C@@H](O)[C@H]7O)C(C)(CO)C6CCC5(C)C3(C)CC4 (stereo not given in full),-18.9% [at 25.3 µM] (inactive),
CC(C)n1cnc2c(Nc3cccc(Cl)c3)nc(NCCO)nc21,-23.6% (inactive),
O=C(Nc1ccc(F)cc1)N1CCc2ccccc2C1c1ccc(C(F)(F)F)cc1 (stereo not given),-0.62% (inactive),
Fc1ccccc1CNCc1ccc(-c2ccnc3[nH]ccc23)cc1,-0.693% (inactive),
C=C1C(=O)O[C@@H]2C[C@@]3(C)CCC[C@H](C)C3=C[C@H]12,7.64% (inactive),
O=C(CC1NCCC[C@H]1O)Cn1cnc2cc(Br)c(Cl)cc2c1=O (stereo not given in full),0.177% (inactive),
CCCCC(=O)N(Cc1ccc(-c2ccccc2-c2nn[nH]n2)cc1)C(C(=O)O)C(C)C (stereo not given),-16% (inactive),
C[C@@H](O[C@H]1OCCN(Cc2n[nH]nc2CN(C)C)[C@H]1c1ccc(F)cc1)c1cc(C(F)(F)F)cc(C(F)(F)F)c1,-6.04% (inactive),
COc1ccc2c(c1)C[C@H](C(=O)Nc1ccc(-c3cn[nH]c3)cc1OCCN(C)C)CO2,-0.993% (inactive),
Cc1c(C(=O)NCCCO)cnn1-c1nc(-c2cccc(C(F)(F)F)c2)cs1,-21.3% (inactive),
CN(C)C(=O)c1cc2cnc(Nc3ccc(N4CCNCC4)cn3)nc2n1C1CCCC1,15.4% (inactive),
OCC(CO)(CO)NCC(O)Cn1c2ccc(Cl)cc2c2cc(Cl)ccc21 (stereo not given),-16.8% (inactive),
FC(F)(F)c1ccc(CNc2ccc(Cc3c[nH]c4ncccc34)cn2)cc1,-13.3% (inactive),
CC(CCC1(O)OC2CC3C4CC=C5CC(O[C@@H]6O[C@H](CO)[C@@H](O[C@@H]7O[C@H](CO)[C@@H](O)[C@H](O)[C@H]7O)[C@H](O)[C@H]6O[C@@H]6O[C@@H](C)[C@H](O)[C@@H](O)[C@H]6O)CCC5(C)C4CCC3(C)C2C1C)CO[C@@H]1O[C@H](CO)[C@@H](O)[C@H](O)[C@H]1O (stereo not given in full),-3.93% [at 11.6 µM] (inactive),
CC[C@H](C)[C@H]1O[C@]2(CC[C@@H]1C)C[C@@H]1C[C@@H](C/C=C(\C)[C@@H](O[C@H]3C[C@H](OC)[C@@H](O[C@H]4C[C@H](OC)[C@@H](O)[C@H](C)O4)[C@H](C)O3)[C@@H](C)/C=C/C=C3\CO[C@@H]4[C@H](O)C(C)=C[C@@H](C(=O)O1)[C@]34O)O2,-7.85% (inactive),
C=C1CC[C@@H]2[C@](C)(CO)[C@H](O)CC[C@@]2(C)[C@@H]1C/C=C1/C(=O)OC[C@@H]1O,-9.76% [at 38.5 µM] (inactive),

Structure (SMILES),"activity change, negative = cytotoxicity",Potency
C=C1/C(=C/C=C2\CCC[C@]3(C)[C@@H]([C@H](C)/C=C/C(=O)C4CC4)CC[C@@H]23)C[C@@H](O)C[C@@H]1O,23.5% (inactive),
CC1(C)SC2C(NC(=O)[C@H](C(=O)O)c3ccsc3)C(=O)N2C1C(=O)O (stereo not given in full),13.9% (inactive),
CNc1ccc([N+](=O)[O-])cc1-n1cnc(-c2ccc(C(F)(F)F)cc2)c1,-6.14% (inactive),
COc1cc2ncnc(Nc3ccc(Oc4ccccc4)cc3)c2cc1OC,,31.6 µM (active)
CC(=O)C1=C(O)C2c3c[nH]c4cccc(c34)CC2C(C)(C)N(C)C1=O (stereo not given),14.8% (inactive),
CC[C@H]1OC(=O)[C@H](C)[C@@H](O[C@H]2C[C@@](C)(OC)[C@@H](O)[C@H](C)O2)[C@H](C)[C@@H](O[C@@H]2O[C@H](C)C[C@H](N(C)C)[C@H]2O)[C@](C)(O)C[C@@H](C)/C(=N/OCOCCOC)[C@H](C)[C@@H](O)[C@]1(C)O,-6.46% (inactive),
CC1CCC(n2c3cnccc3c3cnc(Nc4ccc5c(n4)CCN(C(=O)CO)C5)nc32)CC1 (stereo not given),-2.22% (inactive),
CC1CCN(C(c2ccc(F)cc2)c2ccc(C(C)C(=O)O)cc2-c2ccc(C(F)(F)F)cc2)CC1 (stereo not given),-4.63% (inactive),
O=C(NCc1ccc(Oc2ccccc2)cc1)c1nc(-c2cc(Br)c(O)c(Br)c2)no1,3.69% (inactive),
CN(C)CCCCCCNC(=O)c1cccc(-c2cc(O)c3ncccc3c2)c1,-10.4% (inactive),
Cc1cc2nc(NCCCO)n(CC(=O)c3cc(C(C)(C)C)c(O)c(C(C)(C)C)c3)c2cc1C,-12.6% (inactive),
CC1(C)CC23[C@@H]4CC(=O)[C@@H]2COC(=O)[C@@H]3CC[C@H]41,-4.99% (inactive),
COc1ccc(C(=O)N(CCC(C)C)Cc2nc(C)c(C)n2Cc2ccccc2C)c(OC)c1,0.0071% (inactive),
O=C(O)c1ccc(O)c2ncc(N3CCCN(CCc4cccc5ccccc45)CC3)cc12,7.79% (inactive),
CC(C)(C)c1ccc(-c2nc3ccccc3[nH]2)cc1,,0.891 µM (active)
O=S(=O)(c1cccc2ccccc12)n1ccc2ccc(N3CCN4CCCC4C3)cc21 (stereo not given),-0.245% (inactive),
N#C[C@@H]1C[C@@H]2C[C@@H]2N1C(=O)[C@@H](N)C12CC3CC(CC(O)(C3)C1)C2,-13% (inactive),
Cn1c(NC[C@@H](N)Cc2ccccc2)nc(-c2ccncc2)c(-c2ccc3ccccc3c2)c1=O,-4.28% (inactive),
O=[N+]([O-])c1ccc(-[n+]2nc(-c3ccccc3)nn2-c2ccc(I)cc2)cc1,,11.2 µM (active)
CN([C@H]1c2cc(OCCCC(F)(F)F)ccc2OC(C)(C)[C@@H]1O)S(C)(=O)=O,6.03% (inactive),
